# Laboratory results published in article PMC5540273 (PLoS ONE, 2017).
# Legend:
# Conditions in all cases: concentration: 1 μM, replicates: in singlicate; n = 1
# [1] = system: ROCK1
# [2] = system: ROCK2
# [3] = system: ROS1
# [4] = system: RPS6KA4(Kin.Dom.1-N-terminal)
# [5] = system: RPS6KA4(Kin.Dom.2-C-terminal)
# [6] = system: RPS6KA5(Kin.Dom.1-N-terminal)
# [7] = system: RPS6KA5(Kin.Dom.2-C-terminal)
# [8] = system: T1, RSK1(Kin.Dom.1-N-terminal)
# T1 construct: gene RPS6KA1
# [9] = system: T2, RSK1(Kin.Dom.2-C-terminal)
# T2 construct: gene RPS6KA1
# [10] = system: T3, RSK2(Kin.Dom.1-N-terminal)
# T3 construct: gene RPS6KA3
# 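Also: KINOMEscan kinase panel screen.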
SMILES,%Inh [1] [%],%Inh [2] [%],%Inh [3] [%],%Inh [4] [%],%Inh [5] [%],%Inh [6] [%],%Inh [7] [%],%Inh [8] [%],%Inh [9] [%],%Inh [10] [%]
CC(=O)Nc1nc2cnc(Nc3cc(NC(=O)c4cccc(CCC#N)c4)ccc3C)nc2s1,14,15,0,0,0,15,2,0,0,5
O=C(Nc1n[nH]c2nc(-c3nccs3)c(Br)cc12)C1CCCC1 [SB-742609],10,0,0,7,0,0,0,14,0,11
COc1ccc(C2=C(Nc3cccc(C(=O)O)c3)C(=O)NC2=O)cc1 [SB-390765],20,0,14,19,17,2,9,30,7,34
Cn1ccc2ncnc(Oc3ccc(Nc4nc5ccccc5[nH]4)cc3)c21,0,0,0,0,0,7,0,0,0,0
Cc1ccccc1-n1cnc2c(N)ncnc21 [SKF-97510],0,0,0,0,0,0,0,18,93,0
O=c1cc(N2CCOCC2)nc2n(Cc3cccc(Cl)c3Cl)ccn12 [GSK2286295],0,34,7,17,0,11,0,22,0,0
COc1cc2ncn(-c3cc(OCC4CCCO4)c(C(N)=O)s3)c2cc1OC (centres unmarked) [GSK204607],0,0,8,0,3,9,8,13,0,0
Cl.O=C(Nc1cccc(-c2nn3ncccc3c2-c2ccnc(Nc3cccnc3)n2)c1)c1c(F)cccc1F [GSK312879],0,0,0,20,0,9,0,8,10,27
CS(=O)(=O)c1ccc(-c2c(-c3ncn[nH]3)sc(N3CCOCC3)c2C#N)cc1,0,15,14,4,0,0,0,16,14,4
O=C(Nc1n[nH]c2cc(-c3cccc(F)c3F)ccc12)C1CC1 [SB-733894],0,9,7,0,2,0,2,13,6,0
CS(=O)(=O)c1ccc(-c2nc3n(c2-c2ccncc2)CCC3)cc1 [SKF-105942],0,0,2,1,0,0,0,27,0,4
Fc1cc(Cl)ccc1Nc1ccnc2cc(-c3ccc(CN4CCCCC4)o3)ccc12 [GW560116],31,24,2,0,0,0,8,0,26,0
COc1cccc(NC(=O)NC2CCN(c3ccnc(Nc4ccc(F)cc4)n3)C2)c1 (centres unmarked) [GSK1379721],0,5,0,0,0,0,12,15,25,4
Nc1ncnc2[nH]c(-c3ccccc3)nc12 [AH5015],11,14,0,15,0,5,0,15,0,15
COc1ccc2nc(-c3cccc(C)n3)nc(Nc3ccncc3)c2c1 [GSK204919],13,5,4,12,0,25,0,2,7,0
O=C1NC(=O)C(N2CCc3ccccc32)=C1c1ccccc1Cl [SB-373598],4,0,22,41,0,7,10,0,14,65
Cc1cccc(-c2nc(Nc3ccncc3)c3ccccc3n2)n1 [GW855857],0,0,0,20,0,0,4,0,8,0
